Results: PubChem BioAssay AID1159580 (chemical genetic matrix, 2015)
Where “and” joins values, the source holds several entries; their conditions need not be identical. Identical values can stand only once. Screen size: about 5,500 compounds; about 2,000 (36%) were called active. Another 18% or so got no clear call; they are omitted. No stated cut-off is given here; in the data, active means normalized growth mostly below about 0.91 (no sharp cut-off); inconclusive means no clear call, values can overlap the other calls; inactive means mostly above about 0.92. This is one part of the list.

Assay: chemical genetic growth profiling, strain panel (AID 1159580);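 further: tested at 20 µM; growth read once vehicle control cultures reached saturation at 30 °C; 1 = growth at the plate median or of vehicle wells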
Conditions: S. cerevisiae deletion strains, growth OD

Measured: normalized growth

CC(=O)O[C@@H]1CC2C(C)(C)C(=O)CC[C@]2(C)C2CC[C@@]3(C)[C@H](c4ccoc4)OC(=O)C4OC43[C@@]21C (some centres not stated)
inactive: locus YAL013W, strain DEP1, stronger effect = lower value 1.01 | locus YAL021C, strain ccr4, stronger effect = lower value 1.01 | locus YAL026C, strain drs2, stronger effect = lower value 0.982 | locus YAL030W, strain snc1, stronger effect = lower value 0.987 | locus YBL061C, strain skt5, stronger effect = lower value 0.98 | locus YBR009C, strain hhf1, stronger effect = lower value 0.985 | locus YBR021W, strain FUR4, stronger effect = lower value 0.953 | locus YBR023C, strain chs3, stronger effect = lower value 0.992 | locus YBR171W, strain sec66, stronger effect = lower value 0.952 | locus YBR229C, strain ROT2, stronger effect = lower value 1 | locus YBR231C, strain swc5, stronger effect = lower value 1.01 | locus YBR279W, strain paf1, stronger effect = lower value 0.991 | locus YCL011C, strain gbp2, stronger effect = lower value 0.977 | locus YCL016C, strain dcc1, stronger effect = lower value 1.03 | locus YCL029C, strain bik1, stronger effect = lower value 1.02 | locus YCL069W, strain vba3, stronger effect = lower value 0.96 | locus YCR088W, strain abp1, stronger effect = lower value 0.973 | locus YDL005C, strain med2, stronger effect = lower value 0.968 | locus YDL035C, strain GPR1, stronger effect = lower value 0.985 | locus YDL040C, strain nat1, stronger effect = lower value 0.976 | locus YDL074C, strain BRE1, stronger effect = lower value 0.985 | locus YDL101C, strain DUN1, stronger effect = lower value 1.01 | locus YDL134C, strain PPH21, stronger effect = lower value 0.992 | locus YDL185W, strain tfp1, stronger effect = lower value 1.01 | locus YDL192W, strain arf1, stronger effect = lower value 1.01 | locus YDR001C, strain nth1, stronger effect = lower value 0.981 | locus YDR069C, strain doa4, stronger effect = lower value 0.943 | locus YDR101C, strain arx1, stronger effect = lower value 0.994 | locus YDR137W, strain rgp1, stronger effect = lower value 0.968 | locus YDR159W, strain sac3, stronger effect = lower value 0.917 | locus YDR162C, strain NBP2, stronger effect = lower value 0.981 | locus YDR195W, strain ref2 0.972 | locus YDR297W, strain sur2, stronger effect = lower value 0.98 | locus YDR318W, strain mcm21, stronger effect = lower value 1 | locus YDR334W, strain swr1, stronger effect = lower value 0.98 | locus YDR335W, strain msn5, stronger effect = lower value 0.981 | locus YDR388W, stronger effect = lower value 1.01 | locus YDR392W, strain spt3, stronger effect = lower value 0.897 | locus YDR502C, strain sam2, stronger effect = lower value 1.02 | locus YEL003W, strain gim4, stronger effect = lower value 0.965 | locus YEL037C, strain rad23, stronger effect = lower value 0.978 | locus YEL061C, strain CIN8 (second series), stronger effect = lower value 0.961 | locus YEL061C, strain CIN8, stronger effect = lower value 1 | locus YER015W, strain faa2, stronger effect = lower value 1 | locus YER016W, strain bim1, stronger effect = lower value 0.972 | locus YER110C, stronger effect = lower value 1.02 | locus YER111C, strain swi4, stronger effect = lower value 0.961 | locus YER155C, strain BEM2 (second series), stronger effect = lower value 1.01 | locus YER155C, strain BEM2, stronger effect = lower value 0.978 | locus YER167W, strain BCK2, stronger effect = lower value 0.993 | locus YFR010W, strain ubp6, stronger effect = lower value 0.958 | locus YGL078C, strain dbp3, stronger effect = lower value 1.01 | locus YGL086W, strain mad1, stronger effect = lower value 1.01 | locus YGL167C, strain pmr1, stronger effect = lower value 0.989 | locus YGL173C, strain kem1, stronger effect = lower value 0.957 | locus YGL227W, strain vid30, stronger effect = lower value 0.975 | locus YGL240W, strain doc1, stronger effect = lower value 0.979 | locus YGL248W, strain PDE1, stronger effect = lower value 0.998 | locus YGR135W, strain pre9, stronger effect = lower value 1.03 | locus YGR252W, strain gcn5, stronger effect = lower value 0.959 | locus YHR013C, strain ard1, stronger effect = lower value 0.979 | locus YHR027C, strain rpn1, stronger effect = lower value 0.987 | locus YHR030C, strain SLT2, stronger effect = lower value 1.01 and 0.997 | locus YHR079C, strain IRE1 (second series), stronger effect = lower value 1.02 | locus YHR079C, strain IRE1, stronger effect = lower value 0.987 | locus YHR094C, strain hxt1, stronger effect = lower value 1.02 | locus YHR129C, strain ARP1, stronger effect = lower value 0.999 | locus YHR142W, strain chs7, stronger effect = lower value 0.96 | locus YHR200W, strain rpn10, stronger effect = lower value 1 | locus YIL066C, strain RNR3, stronger effect = lower value 0.982 | locus YIL073C, strain SPO22, stronger effect = lower value 1.01 | locus YIL125W, strain kgd1, stronger effect = lower value 0.998 | locus YIR030C, strain dcg1, stronger effect = lower value 1.01 | locus YJL092W, strain hpr5, stronger effect = lower value 0.973 | locus YJL095W, strain BCK1 (second series), stronger effect = lower value 0.993 | locus YJL095W, strain BCK1, stronger effect = lower value 0.994 and 0.967 | locus YJL115W, strain asf1, stronger effect = lower value 0.99 | locus YJL129C, strain trk1, stronger effect = lower value 0.928 | locus YJL134W, strain LCB3, stronger effect = lower value 0.999 | locus YJL154C, strain vps35, stronger effect = lower value 0.984 | locus YJL164C, strain tpk1, stronger effect = lower value 1.01 | locus YJL166W, strain qcr8, stronger effect = lower value 0.977 | locus YJL168C, strain set2, stronger effect = lower value 1.02 | locus YJL187C, strain SWE1 (second series), stronger effect = lower value 1.01 | locus YJR066W, strain TOR1, stronger effect = lower value 0.95 | locus YJR075W, strain HOC1, stronger effect = lower value 0.992 | locus YKL009W, strain mrt4, stronger effect = lower value 0.98 | locus YKL068W, stronger effect = lower value 1 | locus YKL085W, strain MDH1 (second series), stronger effect = lower value 1.01 | locus YKL085W, strain MDH1, stronger effect = lower value 1.01 | locus YKL160W, strain elf1, stronger effect = lower value 1.03 | locus YKL190W, strain CNB1, stronger effect = lower value 1 | locus YKR001C, strain vps1, stronger effect = lower value 0.987 | locus YKR026C, strain gcn3, stronger effect = lower value 0.966 | locus YKR091W, strain srl3, stronger effect = lower value 0.996 | locus YLL001W, strain dnm1, stronger effect = lower value 0.959 | locus YLL026W, stronger effect = lower value 0.989 | locus YLL041C, strain sdh2, stronger effect = lower value 1 | locus YLR027C, strain aat2, stronger effect = lower value 1 | locus YLR039C, strain RIC1, stronger effect = lower value 1.03 | locus YLR058C, strain SHM2, stronger effect = lower value 1 | locus YLR102C, strain apc9, stronger effect = lower value 1.01 | locus YLR113W, strain HOG1, stronger effect = lower value 1.02 | locus YLR221C, strain rsa3, stronger effect = lower value 0.946 | locus YLR258W, strain gsy2, stronger effect = lower value 0.988 | locus YLR262C, strain YPT6 (second series), stronger effect = lower value 0.97 | locus YLR262C, strain YPT6, stronger effect = lower value 1.01 | locus YLR268W, strain sec22, stronger effect = lower value 0.994 | locus YLR320W, strain mms22, stronger effect = lower value 0.969 | locus YLR342W, strain FKS1 (second series), stronger effect = lower value 1 | locus YLR342W, strain FKS1, stronger effect = lower value 0.977 | locus YLR357W, strain rsc2, stronger effect = lower value 1.02 | locus YLR370C, strain arc18, stronger effect = lower value 0.957 | locus YLR371W, strain rom2, stronger effect = lower value 1 | locus YLR384C, strain iki3, stronger effect = lower value 0.976 | locus YLR418C, strain cdc73, stronger effect = lower value 0.979 | locus YML016C, strain PPZ1, stronger effect = lower value 0.994 | locus YML032C, strain rad52, stronger effect = lower value 0.995 | locus YML120C, strain ndi1, stronger effect = lower value 1.01 | locus YML124C, strain tub3, stronger effect = lower value 1 | locus YMR058W, strain fet3, stronger effect = lower value 0.991 | locus YMR078C, strain ctf18, stronger effect = lower value 1.01 | locus YMR125W, strain sto1, stronger effect = lower value 0.978 | locus YMR129W, stronger effect = lower value 0.985 | locus YMR205C, strain PFK2, stronger effect = lower value 1 | locus YMR223W, strain ubp8, stronger effect = lower value 1.01 | locus YMR231W, strain pep5, stronger effect = lower value 0.966 | locus YMR307W, strain GAS1, stronger effect = lower value 0.937 | locus YNL067W, strain RPL9B, stronger effect = lower value 1.01 | locus YNL071W, strain lat1, stronger effect = lower value 0.989 | locus YNL153C, strain GIM3, stronger effect = lower value 1.01 | locus YNL183C, strain NPR1, stronger effect = lower value 0.982 | locus YNL209W, strain ssb2, stronger effect = lower value 0.997 | locus YNL233W, strain BNI4, stronger effect = lower value 0.997 | locus YNL248C, strain rpa49, stronger effect = lower value 0.942 | locus YNL250W, strain rad50, stronger effect = lower value 1.01 | locus YNL271C, strain bni1, stronger effect = lower value 1.01 | locus YNL298W, strain CLA4, stronger effect = lower value 1.01 | locus YNL307C, strain MCK1, stronger effect = lower value 1.02 | locus YNL322C, strain KRE1 (second series), stronger effect = lower value 0.985 | locus YNR049C, strain mso1, stronger effect = lower value 0.98 | locus YNR052C, strain pop2, stronger effect = lower value 1.01 | locus YOL012C, strain htz1 0.799 | locus YOL147C, strain pex11, stronger effect = lower value 1.01 | locus YOR001W, strain rrp6, stronger effect = lower value 0.925 | locus YOR061W, strain CKA2, stronger effect = lower value 0.985 | locus YOR069W, strain VPS5, stronger effect = lower value 1.01 | locus YOR070C, strain gyp1, stronger effect = lower value 0.989 | locus YOR080W, strain dia2, stronger effect = lower value 0.976 | locus YOR083W, strain WHI5, stronger effect = lower value 1.03 | locus YOR106W, strain vam3, stronger effect = lower value 1 | locus YOR136W, strain idh2, stronger effect = lower value 1.02 | locus YOR144C, strain elg1, stronger effect = lower value 1 | locus YOR184W, strain ser1, stronger effect = lower value 0.989 | locus YOR231W, strain MKK1, stronger effect = lower value 1.01 | locus YOR265W, strain rbl2, stronger effect = lower value 0.979 | locus YOR270C, strain vph1, stronger effect = lower value 0.835 | locus YOR290C, strain snf2, stronger effect = lower value 1.01 | locus YOR316C, strain cot1, stronger effect = lower value 1.02 | locus YPL051W, strain arl3, stronger effect = lower value 0.964 | locus YPL055C, strain LGE1, stronger effect = lower value 0.963 | locus YPL078C, strain atp4, stronger effect = lower value 1.03 | locus YPL106C, strain sse1, stronger effect = lower value 1.01 | locus YPL240C, strain hsp82, stronger effect = lower value 0.978 | locus YPL241C, strain CIN2, stronger effect = lower value 0.999 | locus YPL256C, strain CLN2, stronger effect = lower value 1.01 | locus YPR119W, strain clb2, stronger effect = lower value 1.01 | locus YPR141C, strain kar3, stronger effect = lower value 1.01 | locus YPR163C, strain tif3, stronger effect = lower value 1.01 | locus YPR167C, strain met16, stronger effect = lower value 1.01 | strain wtn01, stronger effect = lower value 0.977
active: locus YGL253W, strain hxk2, stronger effect = lower value 0.874
